Assay results published in article PMC5700166.

Experiments:
Test in all cases: protein-binding microarray (PBM); PBM: ~300 nM protein, 6 mM HEPES pH 7.8, 80 mM KCl, 0.5 mM EDTA, 0.5 mM EGTA, 6% glycerol, 35 ng/ul poly-dIdC, 1% milk, 1 h, room temperature; Ap Aiptasia and Nv Nematostella (sea anemones) / Co Capsaspora / Aq Amphimedon (sponge) / Dm Drosophila / Hu human; RHD is the Rel homology domain; high values mean tight binding
Settings in all cases: dsDNA, one strand shown
GST-Ap-NF-kB RHD = target: T1, GST-Ap-NF-kB RHD (Exaiptasia pallida (Aiptasia), UniProt A0A913YAJ5 2-422)
T1 sequence: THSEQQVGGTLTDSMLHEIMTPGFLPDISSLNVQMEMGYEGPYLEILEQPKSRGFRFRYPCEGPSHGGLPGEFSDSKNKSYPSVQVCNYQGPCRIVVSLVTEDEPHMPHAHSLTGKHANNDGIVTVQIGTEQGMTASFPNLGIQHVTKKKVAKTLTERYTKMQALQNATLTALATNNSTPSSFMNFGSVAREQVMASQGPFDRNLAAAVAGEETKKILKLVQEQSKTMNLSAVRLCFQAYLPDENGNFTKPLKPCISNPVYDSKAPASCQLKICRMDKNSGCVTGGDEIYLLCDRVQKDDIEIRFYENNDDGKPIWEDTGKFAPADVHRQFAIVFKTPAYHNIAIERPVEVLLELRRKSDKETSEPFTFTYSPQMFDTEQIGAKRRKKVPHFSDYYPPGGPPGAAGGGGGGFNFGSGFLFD

[1] = target: T2, GST-Nv-NF-kB (Cys allele) (Nematostella vectensis, UniProt E5G601 2-411)
T2 sequence: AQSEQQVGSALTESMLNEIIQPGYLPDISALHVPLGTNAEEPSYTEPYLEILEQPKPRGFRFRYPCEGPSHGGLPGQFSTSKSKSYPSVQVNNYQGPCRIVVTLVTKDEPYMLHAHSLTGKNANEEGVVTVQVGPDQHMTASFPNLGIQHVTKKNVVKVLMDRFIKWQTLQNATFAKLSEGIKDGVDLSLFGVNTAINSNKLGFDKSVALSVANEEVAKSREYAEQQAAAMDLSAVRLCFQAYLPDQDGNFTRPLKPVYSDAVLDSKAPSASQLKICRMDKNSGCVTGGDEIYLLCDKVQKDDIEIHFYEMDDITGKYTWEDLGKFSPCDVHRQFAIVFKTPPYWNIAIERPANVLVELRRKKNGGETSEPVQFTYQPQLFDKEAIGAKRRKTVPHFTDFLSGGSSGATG

GST-Co-NF-kB = target: T3, GST-Co-NF-kB (Capsaspora owczarzaki, UniProt F1ARL5 200-546)
T3 sequence: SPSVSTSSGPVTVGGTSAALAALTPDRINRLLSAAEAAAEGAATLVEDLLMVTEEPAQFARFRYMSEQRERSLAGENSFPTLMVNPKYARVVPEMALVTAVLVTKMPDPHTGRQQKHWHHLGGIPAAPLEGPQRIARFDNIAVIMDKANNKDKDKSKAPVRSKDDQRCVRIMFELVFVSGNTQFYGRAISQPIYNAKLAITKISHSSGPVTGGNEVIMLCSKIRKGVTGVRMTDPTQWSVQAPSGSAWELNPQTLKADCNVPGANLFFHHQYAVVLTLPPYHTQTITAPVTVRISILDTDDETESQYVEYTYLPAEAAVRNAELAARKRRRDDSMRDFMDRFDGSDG

GST-Aq-NF-kB = target: T4, GST-Aq-NF-kB (Amphimedon queenslandica, UniProt A9Y5G7 2-389)
T4 sequence: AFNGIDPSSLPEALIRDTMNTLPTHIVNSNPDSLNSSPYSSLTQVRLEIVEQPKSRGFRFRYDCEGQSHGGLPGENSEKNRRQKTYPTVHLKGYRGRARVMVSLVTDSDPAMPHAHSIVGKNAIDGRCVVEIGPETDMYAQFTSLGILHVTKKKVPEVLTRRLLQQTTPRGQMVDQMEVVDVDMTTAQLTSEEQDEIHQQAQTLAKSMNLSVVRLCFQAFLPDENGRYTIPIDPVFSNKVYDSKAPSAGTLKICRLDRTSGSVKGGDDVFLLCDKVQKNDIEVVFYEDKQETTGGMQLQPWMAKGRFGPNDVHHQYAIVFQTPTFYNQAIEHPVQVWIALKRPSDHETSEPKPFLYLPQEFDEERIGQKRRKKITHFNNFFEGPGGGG

| Sequence | binding signal (GST-Ap-NF-kB RHD) | binding signal [1] | binding signal (GST-Co-NF-kB) | binding signal (GST-Aq-NF-kB) |
| --- | --- | --- | --- | --- |
| CCGATTAACATCAGGAGTCTCCCTGATGTTAATCGGGTCTTGATTCGCTTGACGCTGCTG | 1.69 z-score | 2.44 z-score | 2.17 z-score | 5.28 z-score |
| CCGATTAACATCAGATTTCTCCCTGATGTTAATCGGGTCTTGATTCGCTTGACGCTGCTG | 1.96 z-score | 3.11 z-score | 2.92 z-score | 3.18 z-score |
| CCGATTAACATCATTTCCCTTGATGATGTTAATCGGGTCTTGATTCGCTTGACGCTGCTG | 1.97 z-score | 4.19 z-score | 1.95 z-score | 3.49 z-score |
| CCGATTAACATCAACATGGGAAATGATGTTAATCGGGTCTTGATTCGCTTGACGCTGCTG | 1.54 z-score | 2.51 z-score | 1.82 z-score | 1.66 z-score |
| CCGATTAACATCAGGGACGGAAATGATGTTAATCGGGTCTTGATTCGCTTGACGCTGCTG | 2.7 z-score | 3.44 z-score | 2.07 z-score | 2.84 z-score |
| CCGATTAACATCAGCTCCCCCCCTGATGTTAATCGGGTCTTGATTCGCTTGACGCTGCTG | 5.26 z-score | 3.87 z-score | 5.77 z-score | 3.99 z-score |
| CCGATTAACATCACCCACTTCCCTGATGTTAATCGGGTCTTGATTCGCTTGACGCTGCTG | 1.06 z-score | 1.67 z-score | 1.4 z-score | 1.65 z-score |
| CCGATTAACATCAGGTCGGGAAATGATGTTAATCGGGTCTTGATTCGCTTGACGCTGCTG | 1.76 z-score | 2.6 z-score | 3.1 z-score | 1.83 z-score |
| CCGATTAACATCATCAGGGAAAATGATGTTAATCGGGTCTTGATTCGCTTGACGCTGCTG | 2.12 z-score | 4.35 z-score | 2.95 z-score | 2.95 z-score |
| CCGATTAACATCAGGGAAAGGGATGATGTTAATCGGGTCTTGATTCGCTTGACGCTGCTG | 2.49 z-score | 3.29 z-score | 2.1 z-score | 2.84 z-score |
| CCGATTAACATCAGGGAATTAGATGATGTTAATCGGGTCTTGATTCGCTTGACGCTGCTG | 1.83 z-score | 3.48 z-score | 2.41 z-score | 3.43 z-score |
| CCGATTAACATCAGACTGGGAAATGATGTTAATCGGGTCTTGATTCGCTTGACGCTGCTG | 1.4 z-score | 1.92 z-score | 3.05 z-score | 1.18 z-score |
| CCGATTAACATCAAGCGTTTCCCTGATGTTAATCGGGTCTTGATTCGCTTGACGCTGCTG | 2.29 z-score | 3.6 z-score | 2.62 z-score | 2.82 z-score |
| CCGATTAACATCACTTTCCCAAATGATGTTAATCGGGTCTTGATTCGCTTGACGCTGCTG | 1.27 z-score | 2.64 z-score | 2.28 z-score | 1.54 z-score |
